For 9 compounds, growth results are on record in PubChem BioAssay (NCI).

Holding throughout (test): NCI-60 one-dose screen, 48 h (100 = growth as untreated, 0 = no growth, -100 = all killed)
Conditions in all cases: 10 µM unless noted

The test system of test [1] is NCI-H23 lung.
For test [2], the system named is NCI-H226 lung.
In test [3] the test system is NCI-H322M lung.
In test [4] the test system is HOP-62 NSCLC.
For test [5], the system named is NCI-H460 lung.
Test [6] concerns NCI-H522 lung.
In test [7] the test system is A549/ATCC NSCLC.
Test [8] concerns 786-0 renal.
The test system of test [9] is COLO 205 colon.
For test [10], the system named is DU-145 prostate.
Test [11] relates to MALME-3M melanoma.
The test system of test [12] is MDA-MB-231 breast.
The subject of test [13] is RXF 393 renal.
The test system of test [14] is SF-268 CNS.
The subject of test [15] is SF-295 CNS.
Test [16] has as its system SF-539 CNS.
Test [17] deals with UACC-257 melanoma.
Test [18] relates to M14 melanoma.
Test [19] concerns K-562 leukemia.

Molecules are shown by their SMILES. About 83,000 compounds went through this panel and 20% of them were active in at least one assay; those are over-represented in the sample as a whole.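 Plates (96-well) were seeded with cells, treated with compound at one concentration, and incubated for 48 hours before percent growth was determined.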 Unmarked numbers belong to inactive results. The source made the active and inactive calls. The calls were made as follows: active = growth percent below 10; inactive = the rest.

In the case of `COc1ccccc1CNCCCN1C(=O)c2ccc3c4c(ccc(c24)C1=O)C(=O)N(CCCCNCCCN)C3=O`, the growth in test [1] is -41.7% (active); in [2], 62.6%; in test [3], 5.96% (active); in test [4], 40.1%; in test [5], -38.5% (active); in test [6], -78.4% (active). In addition, the growth in test [7] is 33%; in test [8], 40%; in [9], -83.7% (active); in [10], -72.6% (active); in test [11], -95.6% (active); in [12], 9.1% (active). Also, the growth in test [13] was -4.56% (active); in test [14], 2.12% (active); in [15], 54.8%; in test [16], -61.1% (active); in test [17] it was -95% (active); in [18] it was -49.3% (active).
For the compound `COc1cc(CN(c2ccc(C)cc2)C2OC(=O)c3ccccc32)cc(OC)c1OC` (stereo unspecified), the growth was 29% in [1]; 20.1% in test [2]; 60.2% in test [3]; 24.8% in test [4]; 18.4% in test [5]; 31.7% in [6]. In addition, the growth in [7] is 30.5%; in [8], 28.9%; in [9] it was -45.5% (active); in test [10], 25%; in test [11], 63.4%; in test [12], 64.6%. The growth in [13] is 22.3%; in test [14], 34.1%; in test [15] it was 16.8%; in test [16] it was 5.91% (active); in test [17] it was 94.2%; in test [18], -10% (active).
`O=[N+]([O-])c1ccc(N=Nc2c(NNc3ccc([N+](=O)[O-])cn3)cc(S(=O)(=O)O)c3ccccc23)nc1`: the growth in [1] was 81.2%; in [2], 95.8%; in test [3], 60.8%; in test [4], 85.5%; in test [5], 63.7%; in [6], 84.9%. Besides, the growth in test [7] was 89.2%; in [8] it was 109%; in [10] it was 74.9%; in test [19] it was 94.3%; in [11], 129%; in test [12], 57%. The growth is 120% in test [13]; 63.9% in test [14]; 114% in [15]; 89.3% in [16]; 101% in test [17]; 60.6% in [18].
In the case of `COc1ccc([C@H]2c3[nH]c4ccccc4c3C[C@H]3C(=O)N(CCCCCCC(=O)NO)CC(=O)N23)cc1`, the growth in test [1] is 34.6%; in test [2] it was 76.9%; in test [3], 53.2%; in test [4] it was 42.9%; in [5] it was 47%; in test [6], 4.51% (active). Also, the growth was 60% in test [7]; 83.6% in test [8]; 24.2% in test [10]; 6.77% (active) in test [19]; -4% (active) in test [11]; 45.3% in [12]. In addition, the growth was 22.2% in test [13]; 69.7% in test [14]; 34.8% in test [15]; 38.1% in test [16]; 27.7% in [17]; 22.4% in test [18].
With `CCOC(=O)C1=C(C)NC(=S)NC1c1ccccc1` (stereo unspecified), the growth was 108% in [1]; 91.6% in [2]; 108% in test [3]; 101% in [4]; 104% in test [5]; 91.6% in test [6]. For the same compound, the growth in test [7] is 109%; in test [8], 101%; in [10], 109%; in [11], 101%; in [12] it was -95.7% (active); in test [13] it was 117%. Also, the growth in test [14] was 91.7%; in test [15], 103%; in test [16], 97.2%; in test [17] it was 101%; in test [18], 107%.
On to `c1csc(-c2cnc3nonc3n2)c1`, for which the growth in test [1] was 72.8%; in [2], 88.1%; in test [3], 90.4%; in test [4], 87.9%; in test [5], 102%; in test [6] it was 70.7%. For the same compound, the growth was 94.2% in test [7]; 101% in [8]; 108% in [10]; 67.4% in test [19]; 100% in [11]; 82% in test [12]. Also, the growth was 117% in [13]; 88.7% in test [14]; 101% in [15]; 96.8% in test [16]; 75.3% in test [17]; 89.4% in [18].
Take `CCCCCCCC/C=C/CCCCCCCC1=NC(C)(C)CN1C(C)C`: the growth in test [1] is -2.44% (active); in test [2] it was 61.4%; in test [3], 76.8%; in test [4], -79.6% (active); in [5], -45.9% (active); in test [6], -57.6% (active). Moreover, the growth in test [7] is 15.7%; in test [9] it was -67.3% (active); in test [10], 21.9%; in test [19] it was -54.5% (active); in [11] it was -19.5% (active); in [12], -9.32% (active). Also, the growth in [13] is -68.1% (active); in test [14], 4.16% (active); in test [15] it was 6.07% (active); in test [16] it was 8.28% (active); in [17] it was 11.1%; in test [18], -75.3% (active).
On to `O=C(c1ccccc1)c1cccc(C(Br)Br)c1`, for which the growth in test [1] is 92.8%; in [2], 101%; in [3] it was 95.1%; in test [4] it was 86.7%; in test [5], 66.4%; in test [6] it was 66%. The growth is 86.9% in test [7]; 100% in test [8]; 93.7% in [10]; 46.4% in test [19]; 88.9% in test [11]; 103% in test [12]. Besides, the growth in test [13] is 95.7%; in test [14] it was 95.5%; in test [15] it was 76.2%; in test [16] it was 95.2%; in test [17], 105%; in test [18], 72.1%.
Turning to `CCCCCCCCCCCCCC1=NC(C)(C)CN1C(C)C`, the growth in test [1] is -4.87% (active); in test [2] it was 2.64% (active); in test [3], 55.3%; in test [4] it was -79.7% (active); in [5] it was -52.2% (active); in test [6] it was -61.7% (active). Also, the growth is -50.2% (active) in test [7]; -86.2% (active) in test [8]; 9.58% (active) in [10]; -49.5% (active) in test [19]; -48.9% (active) in test [11]; -56.7% (active) in [12]. The growth is -65.9% (active) in test [13]; -53.5% (active) in test [14]; -52.8% (active) in test [15]; -79.2% (active) in test [16]; -57.5% (active) in test [17]; -74.8% (active) in test [18].
